Where “and” joins values, the source holds several entries; their conditions need not be identical. Equal values may be shown once. Among all 5,500 compounds or so, about 2,000 (36%) were called active. Inconclusive results (about 18%) are left out. No stated cut-off is given here; in the data, active means normalized growth mostly below about 0.91 (no sharp cut-off); inconclusive means no clear call, values can overlap the other calls; inactive means mostly above about 0.92. Some of the results follow.
Assay: chemical genetic growth profiling, strain panel (AID 1159580);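 further: tested at 20 µM; growth read once vehicle control cultures reached saturation at 30 °C; 1 = growth at the plate median or of vehicle wells; lower values mean less growth of the strain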
Settings: S. cerevisiae deletion strains, growth OD

Measured: normalized growth

NC(=NCCCCCCN=C(N)N=C(N)Nc1ccc(Cl)cc1)N=C(N)Nc1ccc(Cl)cc1
active: locus YAL013W, strain DEP1, hits give low values 0.056 | locus YAL021C, strain ccr4, hits give low values 0.0662 | locus YAL026C, strain drs2, hits give low values 0.0626 | locus YAL030W, strain snc1, hits give low values 0.0546 | locus YBL061C, strain skt5, hits give low values 0.058 | locus YBR009C, strain hhf1, hits give low values 0.0582 | locus YBR021W, strain FUR4, hits give low values 0.0878 | locus YBR023C, strain chs3, hits give low values 0.0607 | locus YBR171W, strain sec66, hits give low values 0.0764 | locus YBR229C, strain ROT2, hits give low values 0.0485 | locus YBR231C, strain swc5, hits give low values 0.0617 | locus YBR279W, strain paf1, hits give low values 0.057 | locus YCL011C, strain gbp2, hits give low values 0.0584 | locus YCL016C, strain dcc1, hits give low values 0.0623 | locus YCL029C, strain bik1, hits give low values 0.0646 | locus YCL061C, strain MRC1, hits give low values 0.064 | locus YCL069W, strain vba3, hits give low values 0.0598 | locus YCR088W, strain abp1, hits give low values 0.0598 | locus YDL005C, strain med2, hits give low values 0.0712 | locus YDL035C, strain GPR1, hits give low values 0.0531 | locus YDL040C, strain nat1, hits give low values 0.0593 | locus YDL074C, strain BRE1, hits give low values 0.0847 | locus YDL101C, strain DUN1, hits give low values 0.0564 | locus YDL134C, strain PPH21, hits give low values 0.049 | locus YDL185W, strain tfp1, hits give low values 0.0606 | locus YDL192W, strain arf1, hits give low values 0.0624 | locus YDR001C, strain nth1, hits give low values 0.0588 | locus YDR069C, strain doa4, hits give low values 0.0603 | locus YDR101C, strain arx1, hits give low values 0.0584 | locus YDR137W, strain rgp1, hits give low values 0.0872 | locus YDR150W, strain NUM1, hits give low values 0.0563 | locus YDR159W, strain sac3, hits give low values 0.0896 | locus YDR162C, strain NBP2, hits give low values 0.0503 | locus YDR195W, strain ref2 0.121 | locus YDR297W, strain sur2, hits give low values 0.0547 | locus YDR318W, strain mcm21, hits give low values 0.0658 | locus YDR334W, strain swr1, hits give low values 0.0626 | locus YDR335W, strain msn5, hits give low values 0.0581 | locus YDR388W, hits give low values 0.0574 | locus YDR392W, strain spt3, hits give low values 0.0798 | locus YDR502C, strain sam2, hits give low values 0.0629 | locus YEL003W, strain gim4, hits give low values 0.0531 | locus YEL037C, strain rad23, hits give low values 0.0554 | locus YEL061C, strain CIN8 (second series), hits give low values 0.0594 | locus YEL061C, strain CIN8, hits give low values 0.0488 | locus YER015W, strain faa2, hits give low values 0.0825 | locus YER016W, strain bim1, hits give low values 0.058 | locus YER110C, hits give low values 0.0744 | locus YER111C, strain swi4, hits give low values 0.0705 | locus YER155C, strain BEM2 (second series), hits give low values 0.087 | locus YER155C, strain BEM2, hits give low values 0.0622 | locus YER167W, strain BCK2, hits give low values 0.0527 | locus YFR010W, strain ubp6, hits give low values 0.0674 | locus YGL078C, strain dbp3, hits give low values 0.65 | locus YGL086W, strain mad1, hits give low values 0.0564 | locus YGL167C, strain pmr1, hits give low values 0.0727 | locus YGL173C, strain kem1, hits give low values 0.0668 | locus YGL227W, strain vid30, hits give low values 0.0612 | locus YGL240W, strain doc1, hits give low values 0.0747 | locus YGL248W, strain PDE1, hits give low values 0.0464 | locus YGL253W, strain hxk2, hits give low values 0.0538 | locus YGR078C, strain PAC10, hits give low values 0.0508 | locus YGR135W, strain pre9, hits give low values 0.0694 | locus YGR229C, strain SMI1, hits give low values 0.0582 | locus YGR252W, strain gcn5, hits give low values 0.146 | locus YHR013C, strain ard1, hits give low values 0.103 | locus YHR027C, strain rpn1, hits give low values 0.058 | locus YHR030C, strain SLT2, hits give low values 0.051 and 0.102 | locus YHR079C, strain IRE1 (second series), hits give low values 0.0602 | locus YHR079C, strain IRE1, hits give low values 0.112 | locus YHR094C, strain hxt1, hits give low values 0.0587 | locus YHR129C, strain ARP1, hits give low values 0.0541 | locus YHR142W, strain chs7, hits give low values 0.0756 | locus YHR200W, strain rpn10, hits give low values 0.0614 | locus YIL066C, strain RNR3, hits give low values 0.0507 | locus YIL073C, strain SPO22, hits give low values 0.128 | locus YIL125W, strain kgd1, hits give low values 0.898 | locus YIR030C, strain dcg1, hits give low values 0.0593 | locus YJL092W, strain hpr5, hits give low values 0.0573 | locus YJL095W, strain BCK1 (second series), hits give low values 0.0565 | locus YJL095W, strain BCK1, hits give low values 0.0587 and 0.0988 | locus YJL115W, strain asf1, hits give low values 0.0702 | locus YJL129C, strain trk1, hits give low values 0.0784 | locus YJL134W, strain LCB3, hits give low values 0.0499 | locus YJL154C, strain vps35, hits give low values 0.0596 | locus YJL164C, strain tpk1, hits give low values 0.0644 | locus YJL166W, strain qcr8, hits give low values 0.0585 | locus YJL168C, strain set2, hits give low values 0.059 | locus YJL187C, strain SWE1 (second series), hits give low values 0.0495 | locus YJR043C, strain POL32, hits give low values 0.0601 | locus YJR066W, strain TOR1, hits give low values 0.00766
